Assay results taken from PubChem BioAssay (NCI).
Compounds without any hit were thinned out: in the full panel of roughly 79,000, 15% have a hit. The source made the active and inactive calls. Cut-off read from the data, not from the text of the source: active = growth inhibition above about 70%; inactive = the rest.

Assays:
[1] = NCI Yeast Anticancer Drug Screen. Data for the rad50 strain (AID 155);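 note: 0% = growth of vehicle-only cultures of the same strain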; conditions: S. cerevisiae rad50 strain growth inhibition; at 50.0 µM; stronger effect = higher value
Method in brief: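 Genetically altered yeast (DNA repair pathway); compound treatment; growth inhibition vs vehicle ctrl.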

[2] = NCI Yeast Anticancer Drug Screen. Data for the mec2-1 strain (AID 157); conditions: S. cerevisiae mec2-1 strain, at 50.0 µM, stronger effect = higher value
Method in brief: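 Yeast mec2-1 mutant treated with compound. Readout: growth inhibition vs vehicle controls.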

[3] = NCI Yeast Anticancer Drug Screen. Data for the sgs1 mgt1 strain (AID 161);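 note: 0% = growth of cultures given vehicle only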; conditions: S. cerevisiae sgs1 mgt1 strain, at 50.0 µM, stronger effect = higher value
Method in brief: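 Read-out: growth inhibition vs vehicle controls. Cells: mutant yeast strain deficient in DNA damage repair.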

[4] = NCI Yeast Anticancer Drug Screen. Data for the cln2 rad14 strain (AID 165);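 note: 0% = growth equal to vehicle treated cultures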; conditions: S. cerevisiae cln2 rad14 strain, at 50.0 µM, stronger effect = higher value
Method in brief: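 cln2 rad14 yeast strain; compound exposure; growth inhibition read vs vehicle controls.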

[5] = NCI Yeast Anticancer Drug Screen. Data for the bub3 strain (AID 167); conditions: S. cerevisiae bub3 mutant strain, at 50.0 µM, stronger effect = higher value
Method in brief: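 Yeast carrying a defined mutation is treated with each compound, and growth is compared with that of vehicle-exposed cells to give inhibition.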

[6] = NCI Yeast Anticancer Drug Screen. Data for the mlh1 rad18 strain (AID 175); conditions: S. cerevisiae mlh1 rad18 strain growth inhibition; at 50.0 µM; stronger effect = higher value
Method in brief: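 Yeast w/ defined DNA-repair lesions; compound exposure; growth vs vehicle controls → % inhibition.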

Measured: growth inhibition

CCC(=C(c1ccc(OCc2ccccc2)cc1)c1ccc(OCc2ccccc2)cc1)c1ccc(OC)cc1
inactive: [1] 14.7% | [2] -24.2% | [3] 9.45% | [4] -0.3% | [5] -20.8% | [6] -14.3%

CN(C)CCNC(=O)c1ccc2nc3c(nc2c1)C(=O)c1ccccc1-3
inactive: [1] -9.4% | [2] -2.85% | [3] 31.3% | [4] 36.8% | [5] 3.6% | [6] 15.9%

Oc1c(Cl)cc(Cl)cc1C1N2CCCCC2C2c3cccn3-c3ccccc3N21 (stereo unspecified)
inactive: [1] 22.4% | [2] 5.4% | [3] 18.3% | [4] 14.2% | [5] 21.2% | [6] -30.6%

COc1ccccc1P(=O)(CCP(=O)(c1ccccc1)c1ccccc1OC)c1ccccc1 (stereo unspecified)
inactive: [1] 2.15% | [2] 15.5% | [3] 13.3% | [4] 13.5% | [5] -1.75% | [6] 9.5%

CCOC(=O)C1CN(C)C(=O)C1=O (stereo unspecified)
inactive: [1] 17.2% | [2] -2.4% | [3] 16.6% | [4] 2.35% | [5] -0.05% | [6] 25.9%

COc1cc(SC)c(OC)cc1C
inactive: [1] 4.15% | [2] 0.65% | [3] -12.4% | [4] -22.4% | [5] -6% | [6] 4.85%

CON(C)c1nc(N)c(C#N)c(C#N)c1C#N
inactive: [1] 4.35% | [2] -23.7% | [3] 3.3% | [4] 13.4% | [5] 15% | [6] 7.45%

NC(=O)C(Cc1ccc(O)cc1)NC(=O)c1ccccc1 (stereo unspecified)
inactive: [1] -8.8% | [2] -16.6% | [3] -0.1% | [4] 1.85% | [5] 22.1% | [6] -14.2%

CC1(C)C2CC[C@]3(C)C(C(=O)C=C4[C@@H]5C[C@@](C)(C(=O)O)CC[C@]5(C)CCC43C)[C@@]2(C)CC[C@@H]1OC1OC(C(=O)O)C(O)C(O)C1OC1OC(C(=O)O)C(O)C(O)C1O (stereo partly specified) (tested in a mixture with another compound)
inactive: [1] 5.65% | [2] -2.45% | [3] 2.7% | [4] -12.2% | [5] -3.55% | [6] -0.35%

O=c1c2ccccc2ncn1C1OC(CO)C(O)C1O (stereo unspecified)
inactive: [1] 17.6% | [2] -19.1% | [3] -13.9% | [4] 4.95% | [5] 6.95% | [6] -2.05%

CC(CN(C)C)C(=O)c1ccccc1C(=O)O (stereo unspecified)
inactive: [1] -44.9% | [2] -24.9% | [3] -36% | [4] -35.2% | [5] -2.05% | [6] -16.7%

CC(C)(C)CC(C)(C)c1c(O)cc(O)cc1Cl
active: [1] 99% | [2] 99.3% | [3] 94.8% | [4] 99% | [5] 99.2% | [6] 99.2%

COC1=CC(=O)c2ccc3ccccc3c2C1=O
active: [1] 86.7% | [2] 90.4% | [3] 89.4% | [4] 88.8% | [5] 88.8% | [6] 86.5%

CCCCCCOc1ccc(OCCCC[N+]2(CC)CCCCC2)cc1
inactive: [4] 46.5%
active: [1] 75.5% | [2] 87.8% | [3] 73.7% | [5] 90.8% | [6] 90.8%

COc1cc2cc3c(c(O)c2c(O)c1/C=C/C(C)C)C(=O)CC(C)(OC(C)=O)C3 (stereo unspecified)
inactive: [1] 36.3% | [2] 8.95% | [3] 36.5% | [4] 30.4% | [5] 18.8%
active: [6] 74.2%

O=S1(=O)CC(N2CCCCC2)C1
inactive: [1] -3.95% | [2] 2.05% | [3] 17.3% | [4] -40.9% | [5] -3% | [6] -13.3%

NC(=O)CC1CCCCC1
inactive: [1] 8.3% | [2] -9% | [3] -7.05% | [4] 7.35% | [5] 17.2% | [6] -8.55%

NC(CCNCCc1ccccc1)CNCCc1ccccc1 (stereo unspecified)
inactive: [1] 29.7% | [2] -11.6% | [3] 10.9% | [4] -2.85% | [5] -6.5% | [6] -7.15%

S=C(S)N(Cc1ccccc1)Cc1ccccc1
inactive: [1] 33.4% | [2] -3% | [3] 27.2% | [4] -0.7% | [5] 6.6% | [6] 36.5%

Cc1cc2c(c3ccccc13)C(O)c1ccccc1-2 (stereo unspecified)
inactive: [1] -7.85% | [2] 5.95% | [3] 1.5% | [4] -15.4% | [5] 3.85% | [6] -9.25%

O=c1[nH]c2cc3[nH]c(=O)c(=O)[nH]c3cc2[nH]c1=O
inactive: [1] -21.8% | [2] -16.6% | [3] -6.7% | [4] 8.85% | [5] -5.7% | [6] -17.2%

O=C(c1ccc(Cl)c(Cl)c1)n1c2ccccc2c2ccccc21
inactive: [1] -0.65% | [2] -47.5% | [3] -12.3% | [4] 3.8% | [5] -4.1% | [6] 2.4%

Nc1cc(S(=O)(=O)O)nc(N)[n+]1[O-]
inactive: [1] 1.55% | [2] -1.8% | [3] 1.9% | [4] -36.3% | [5] -13.3% | [6] 2.8%

CCOc1ccc(/C=C2\C=Nc3ccccc32)cc1
inactive: [1] -3.75% | [2] -10.8% | [3] 3.2% | [4] 6.7% | [5] 16.1% | [6] -5.4%

N#CCCCCCCn1cnc2c(=S)nc[nH]c21
inactive: [1] 4.9% | [2] 9.55% | [3] 17.9% | [4] -13% | [5] -4.7% | [6] 22.4%

O=C(C(c1ccccc1)C(F)(F)F)N1CCCC1 (stereo unspecified)
inactive: [1] 7.4% | [2] -7.8% | [3] 5.05% | [4] -13.3% | [5] 13.8% | [6] 0.6%

Cc1cc(=O)c(O)c(C)o1
inactive: [1] -1.4% | [2] -2.9% | [3] -3.4% | [4] 2.5% | [5] -0.05% | [6] -1.7%

NC(=O)NN1CC(=O)N(c2ccccc2)CC1=O
inactive: [1] 7.75% | [2] 8.2% | [3] 6.8% | [4] -18.1% | [5] 14.2% | [6] 28.6%

Cc1ccc(NC(=O)COc2cc(Cl)c(Cl)cc2Cl)c([N+](=O)[O-])c1
inactive: [1] -28.9% | [2] -4.8% | [3] -11.8% | [4] -0.55% | [5] -0.2% | [6] -0.4%

Cc1cc([N+](=O)[O-])ccc1NC(=O)C(=O)C(C(=O)c1ccccc1-c1ccccc1)C1OC(=O)c2ccccc21 (stereo unspecified)
inactive: [1] 12% | [2] 12.4% | [3] -5.4% | [4] -52% | [5] 6.8% | [6] 41.5%

CCC1(C)CC(C)(C)c2cc(C(C)=O)c(C)cc21 (stereo unspecified)
inactive: [1] 8.1% | [2] -1.05% | [3] -4.7% | [4] -29.5% | [5] 11.3% | [6] 4.15%

CS(=O)(=O)Cc1cc(-c2ccccc2)no1
inactive: [1] 15.1% | [2] 28.1% | [3] 8.7% | [4] -3.4% | [5] 7.75% | [6] 9.85%

COc1ccc2c(c1)NC(c1ccccc1C(=O)O)c1cccn1-2 (stereo unspecified)
inactive: [1] 0.55% | [2] -20.9% | [3] 12.3% | [4] 5.75% | [5] 23.6% | [6] 5.6%

O=C1CCCC1C(=O)c1ccccc1.O=C1CCCC1C(=O)c1ccccc1.[Cu] (stereo unspecified)
inactive: [2] 22.1% | [4] 23.7% | [5] -2% | [6] 52.9%
active: [1] 70.9% | [3] 88.5%

CN1CCc2ccccc2C1Cc1cc(OCc2ccccc2)ccc1N (stereo unspecified)
inactive: [1] 36.2% | [2] 1.25% | [3] 23.6% | [4] 30.6% | [5] 14.8% | [6] 22.1%

CC(=O)Nc1ccc(S(=O)(=O)n2c(=O)oc3cc(Cl)ccc32)cc1
inactive: [1] 3.4% | [2] -2.6% | [3] 3.1% | [4] -2.4% | [5] 2.95% | [6] 13.5%

Nc1ncc(Cl)c(NCC2(CO)CC(CCc3ccccc3)C2)n1 (stereo unspecified)
inactive: [1] -4.7% | [2] -19.1% | [3] -11.6% | [4] -1.15% | [5] -37% | [6] 2.35%

O=C(O)c1cccc(S(=O)(=O)NN2C(=O)CSC2c2ccccc2)c1 (stereo unspecified)
inactive: [1] -22.4% | [2] -18.5% | [3] 5.55% | [4] 4.45% | [5] 3.7% | [6] -11.3%

CCNC1(C(=O)O)CCCCC1
inactive: [1] 1.4% | [2] -2.15% | [3] -1.5% | [4] 9.85% | [5] 2.3% | [6] -0.2%

O=C(CC(=O)Nc1ccccc1)NNC(Sc1ccccc1)c1cc(N=Nc2ccc(Br)cc2)ccc1O (stereo unspecified)
inactive: [1] 4.6% | [2] 14.1% | [3] 11.2% | [4] -10% | [5] -2.9% | [6] -4.7%

COC1=CC(=O)C2CC=C(C)CC2(C)C1=O (stereo unspecified)
inactive: [1] -7.9% | [2] -12.4% | [3] -16.6% | [4] 18% | [5] -0.05% | [6] -3.8%
